Lamin A splicing: LMNA splicing modulation. HeLa LMNA splicing GFP/RFP minigene ratio, 48 h. AID 1487. Potency, µM (titrated, usually from 46.1 µM), usual class: inhibitors. 0.01% of 200,000 active; active means well fitted inhibition curve with a large enough effect in the signal ratio, with a control signal flat, not every such curve was filed as active; inconclusive means small, poorly fitted or top-dose-only effect, or effect the other way, or a change in a side signal; the % refers to the signal ratio
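Read-out is the ratio of GFP to DsRed2 object intensity, acquired by 488 nm laser-scanning cytometry on HeLa lamin A-EGFP minigene reporter cells. Compound incubation 48 hrs at 37 °C in Opti-MEM with 2% FBS; DMSO 0.5% final.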
PNC inhibitor: blocks assembly of the perinucleolar compartment. PC3M PTB-GFP, PNC prevalence imaging, 16 h; stronger effect = lower value. activity change (PNC), negative = inhibition, % at 10 µM. 3.1% of 140,000 active;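 active means readout at or below -70, meaning at least 70% loss of cells showing the perinucleolar compartment, a nuclear body marking cancer cells; inconclusive means readout between -30 and a set limit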
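Compounds are pinned in duplicate onto adhered PC3M cells stably expressing GFP-tagged PTB and incubated 16 h at 37 C. Cells are then fixed, nuclei stained with Hoechst, and PNC-positive cells counted.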
ALDH1A1 block: blocks purified human ALDH1A1 activity | Purified ALDH1A1, NADH fluorescence, propionaldehyde substrate | 7.3% of 220,000 active | Potency, µM (top dose mostly 75.3 µM), hits mostly inhibitors | P00352
HPGD inh: blocks human HPGD enzyme activity. P15428. purified HPGD, NADH fluorescence kinetic, PGE2 substrate. Potency, µM, actives largely listed as inhibitors. 4.3% of 150,000 active
Target sequence (P15428 whole entry, looked up): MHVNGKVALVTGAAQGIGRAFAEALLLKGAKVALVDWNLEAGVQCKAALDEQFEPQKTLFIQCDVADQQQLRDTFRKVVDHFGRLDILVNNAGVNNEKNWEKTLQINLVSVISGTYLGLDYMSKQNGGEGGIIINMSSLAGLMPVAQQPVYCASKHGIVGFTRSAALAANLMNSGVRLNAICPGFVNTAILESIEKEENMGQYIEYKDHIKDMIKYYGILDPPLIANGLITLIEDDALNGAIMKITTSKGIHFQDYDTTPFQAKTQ
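20 nM HPGD preincubated 15 min at room temperature with compound in 50 mM Tris-HCl pH 8, 0.01% Tween 20. Started with 1 mM NAD+ and 30 uM prostaglandin E2; NADH fluorescence (360/450 nm) read 5 times over 30-s intervals, last minus first.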
12-hLO inh: inhibitors of human 12-lipoxygenase (ALOX12) | AID 1452 | 0.12% of 150,000 active | purified 12-hLO, xylenol orange hydroperoxide absorbance | Potency, µM (doses to about 57.1 µM), actives largely listed as inhibitors | P18054; active means well fitted inhibition curve with a large enough effect; inconclusive means small, poorly fitted or top-dose-only effect; further: nearly all actives have a fitted effect of over 55% in size
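Xylenol orange chromogenic assay: hydroperoxide from 12hLO oxidises Fe(II), giving red-shifted Fe(III)-XO absorbance. Conditions: 150 nM enzyme, 40 uM arachidonic acid, 25 mM Hepes pH 7.0, 0.01% Triton X-100, 30 min, room temperature.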
Hits are given with their value; [ ] = dose if it differs, or a comment. Sampled rows, rich in hits. Any-hit rate of the full collection: about 10%. Unless noted, the call rests on the fitted dose curve; in most records, active means well fitted inhibition curve with a large enough effect (not every such curve was filed as active); inconclusive means small, poorly fitted or top-dose-only effect, or another doubt; inactive means no such curve, though single readings can be large or run the other way.

How did CC(=O)c1cc(F)c(N2CCN(CCC#N)CC2)cc1C do in these assays?
Lamin A splicing: inactive; PNC inhibitor: inactive; ALDH1A1 block: 28µM; HPGD inh: inactive; 12-hLO inh: inactive

How did COC(=O)Sc1nc(N2CCOCC2)c2c(c1C#N)CC(C)(C)OC2 do in these assays?
Lamin A splicing: inactive; PNC inhibitor: -116; ALDH1A1 block: 14µM; 12-hLO inh: inactive

Results for CCCCNC(=O)[C@@H]1Cc2ccccc2N1C(=O)[C@H](N)CC ?
ALDH1A1 block: inconclusive; HPGD inh: inactive; 12-hLO inh: inactive

What do the screens show for `CCOC(=O)CN(c1cc([N+](=O)[O-])ccc1OC)S(C)(=O)=O`?
ALDH1A1 block: inactive

What do the screens show for `CCN(CC)S(=O)(=O)c1ccc(S(=O)(=O)N(Cc2ccccn2)Cc2ccco2)cc1`?
Lamin A splicing: inactive; PNC inhibitor: inconclusive; ALDH1A1 block: 1.78µM; HPGD inh: inactive; 12-hLO inh: inactive

How did NC(N)=N[C@@H]1C(O)[C@H](N=C(N)N)[C@@H](O)C(O)[C@H]1O (stereo partly specified) do in these assays?
ALDH1A1 block: inactive[13.5 µM]; HPGD inh: inactive; 12-hLO inh: inactive[11.4 µM]

How did O=C(CSc1cccc2cccc(Cl)c12)NCc1cccs1 do in these assays?
Lamin A splicing: inactive; PNC inhibitor: inconclusive; ALDH1A1 block: inactive; HPGD inh: 10µM; 12-hLO inh: inactive

How did COC(=O)c1cnn(-c2nc(OC)cc(OC)n2)c1C do in these assays?
Lamin A splicing: inactive; PNC inhibitor: inconclusive; ALDH1A1 block: inactive; HPGD inh: inactive; 12-hLO inh: inactive

Results for CCN(CC)S(=O)(=O)c1cccc(-c2nnc(SCC#N)n2Cc2ccccc2)c1 ?
Lamin A splicing: inactive; PNC inhibitor: inactive; ALDH1A1 block: 10µM; HPGD inh: inactive; 12-hLO inh: inactive

Results for COc1cc(NC(=S)NC(C)(C)C)c(OC)cc1Cl ?
Lamin A splicing: inactive; ALDH1A1 block: inconclusive

Results for CCN(c1ccccc1)c1ncnc2c1cnn2-c1ccc(OC)cc1 ?
Lamin A splicing: inactive

Results for CC1CC1C(=O)Nc1nc(-c2ccccn2)cs1 (stereo unspecified) ?
Lamin A splicing: inactive; PNC inhibitor: inactive; ALDH1A1 block: 10µM; HPGD inh: 14.1µM; 12-hLO inh: inactive

Results for CN(C)C(=O)c1ccc(-c2cncnc2N2CCNCC2)cc1 ?
Lamin A splicing: inactive; ALDH1A1 block: inactive

How did O=C(NCc1ccccc1Cl)c1ccc2c(c1)SC1=NS(=O)(=O)CCN12 do in these assays?
Lamin A splicing: inconclusive; ALDH1A1 block: 4.5µM

What do the screens show for `COC(=O)CC1=NN(c2ccccc2)C(=O)/C1=C\c1ccc(OC)cc1`?
Lamin A splicing: inactive; PNC inhibitor: inactive; ALDH1A1 block: inconclusive; HPGD inh: 14µM; 12-hLO inh: inactive

How did CSc1nsc(/C=C/Nc2ccc(O)cc2C)c1C#N do in these assays?
Lamin A splicing: inactive; ALDH1A1 block: 25µM

How did COc1ccc(NC2=NC(=S)N(c3ccccc3C)C23CCCCC3)cc1 do in these assays?
Lamin A splicing: inactive; PNC inhibitor: inactive; ALDH1A1 block: inactive; HPGD inh: inactive; 12-hLO inh: inactive

What do the screens show for `C[C@H](NS(=O)(=O)c1ccccc1F)C(=O)OCC(=O)N1CCc2ccccc21`?
Lamin A splicing: inactive; PNC inhibitor: -93; ALDH1A1 block: inconclusive; HPGD inh: inactive; 12-hLO inh: inactive

Results for Cc1ccc(-c2nnn(CC(=O)N(Cc3ccco3)C(C(=O)NC(C)(C)C)c3cccs3)n2)o1 (stereo unspecified) ?
Lamin A splicing: inactive; PNC inhibitor: inactive; ALDH1A1 block: 28µM; HPGD inh: inactive; 12-hLO inh: inactive

How did O=C1NC(=S)S/C1=C\c1ccc(SCc2ccco2)o1 do in these assays?
Lamin A splicing: inactive; PNC inhibitor: inactive; ALDH1A1 block: 0.89µM; HPGD inh: 7.1µM; 12-hLO inh: inactive

What do the screens show for `CC(=O)Nc1sc(N/N=C\c2ccco2)nc1-c1cccs1`?
Lamin A splicing: inactive; PNC inhibitor: inconclusive; ALDH1A1 block: 18µM; HPGD inh: 32µM; 12-hLO inh: inactive

How did COc1ccc2c(c1)C(=O)[C@H](OC(=O)N[C@H]1CCCc3ccccc31)[C@@H](c1ccc(OC)c(Br)c1)O2 do in these assays?
ALDH1A1 block: inconclusive; HPGD inh: inactive

How did O=CN1CCN(C2CC(=O)N(c3ccc(Br)cc3)C2=O)CC1 (stereo unspecified) do in these assays?
Lamin A splicing: inactive; PNC inhibitor: -86; ALDH1A1 block: inconclusive; HPGD inh: inactive; 12-hLO inh: inactive

How did CCOCCCNC(=O)C(c1ccccc1)N(Cc1cccs1)C(=O)c1ccccc1O (stereo unspecified) do in these assays?
ALDH1A1 block: inactive

How did COC(=O)c1cccc(Cn2c(Cl)c(/C=N/NC(=O)c3ccccc3Cl)sc2=O)c1 do in these assays?
Lamin A splicing: inconclusive; PNC inhibitor: inactive; ALDH1A1 block: inconclusive; HPGD inh: inactive; 12-hLO inh: inactive

How did CCCCCCC(=O)N(O)C1CC(=O)N(c2ccc(Br)cc2)C1=O (stereo unspecified) do in these assays?
Lamin A splicing: inconclusive; PNC inhibitor: inconclusive; ALDH1A1 block: 0.56µM; HPGD inh: 7.1µM; 12-hLO inh: inconclusive

What do the screens show for `CN(C)C=Nc1ncc2c3ccccc3n(Cc3ccccc3)c2c1C#N`?
Lamin A splicing: inconclusive; PNC inhibitor: inactive; ALDH1A1 block: inconclusive; HPGD inh: inconclusive; 12-hLO inh: inactive

What do the screens show for `Cc1cccnc1Sc1c([N+](=O)[O-])ncn1C`?
Lamin A splicing: inactive; PNC inhibitor: inactive; ALDH1A1 block: 16µM; HPGD inh: inactive; 12-hLO inh: inactive

How did O=C(O)CC1(O)C(=O)N(Cc2ccccc2)c2ccccc21 (stereo unspecified) do in these assays?
Lamin A splicing: inactive; ALDH1A1 block: 20µM

What do the screens show for `CN1CC(=O)N(CC(=O)Nc2ccc(Cl)c(C(F)(F)F)c2)c2ccccc2C1=O`?
Lamin A splicing: inactive

What do the screens show for `Cc1ccc(S(=O)(=O)Nc2ccc(NC(=O)CN3CCCCC3)cc2)cc1`?
Lamin A splicing: inactive; PNC inhibitor: inactive; ALDH1A1 block: inactive; HPGD inh: inactive; 12-hLO inh: inactive

Results for O=C(COc1c(Br)cc(Br)c2cccnc12)N1CCc2ccccc2C1 ?
Lamin A splicing: inconclusive; PNC inhibitor: inactive; ALDH1A1 block: 11µM; HPGD inh: 18µM; 12-hLO inh: inactive

How did O=C(NCc1ccco1)c1csc2c1CCCCC2 do in these assays?
Lamin A splicing: inactive; PNC inhibitor: inactive; ALDH1A1 block: inconclusive; HPGD inh: 6.31µM; 12-hLO inh: inactive

What do the screens show for `CCNC(=O)c1c2c(nc3ccccc13)C(=O)N(C1CCCCC1)C2`?
Lamin A splicing: inactive

How did Cc1ccc(-n2c(Cc3cccs3)nnc2SCC(=O)Nc2ccc(F)c(F)c2)cc1 do in these assays?
Lamin A splicing: inactive; PNC inhibitor: inactive; ALDH1A1 block: inconclusive; HPGD inh: inactive; 12-hLO inh: inactive

Results for CN(N=O)C(=O)N[C@H]1C(O)C(O)C(CO)O[C@@H]1O (stereo partly specified) ?
ALDH1A1 block: inactive; HPGD inh: inactive; 12-hLO inh: inactive
